{"source": "ChEMBL document CHEMBL1961873", "about": "“Compounds: GSK PKIS; Assays: Nanosyn kinase panel” (2012)", "data": [{"molecular_target": "T1, Testis-specific serine/threonine-protein kinase 2 (Homo sapiens) (UniProt Q96PF2)", "T1 sequence (whole entry)": "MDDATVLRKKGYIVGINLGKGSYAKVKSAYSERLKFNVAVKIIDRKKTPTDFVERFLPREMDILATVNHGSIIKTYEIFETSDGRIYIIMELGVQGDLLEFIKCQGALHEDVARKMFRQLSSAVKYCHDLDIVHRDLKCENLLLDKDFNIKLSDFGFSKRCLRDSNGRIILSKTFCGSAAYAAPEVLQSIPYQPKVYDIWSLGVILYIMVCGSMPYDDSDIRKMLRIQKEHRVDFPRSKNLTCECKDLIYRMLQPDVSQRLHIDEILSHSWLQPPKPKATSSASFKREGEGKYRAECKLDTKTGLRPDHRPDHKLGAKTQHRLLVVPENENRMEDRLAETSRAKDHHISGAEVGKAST", "conditions": "at 0.1 µM", "units": {"inhibition": "%"}, "values": [{"molecule": "Fc1ccc(-c2ncn(C3CCNCC3)c2-c2ccnc(Oc3ccc(F)c(F)c3)n2)cc1", "inhibition": 0.64}, {"molecule": "COc1cc(C)c(N(C)C(=O)CN(C)C)cc1Nc1nc(Nc2cccc(F)c2C(N)=O)c2cc[nH]c2n1", "inhibition": 1.25}, {"molecule": "COc1ccc(-c2ccc3c(NC(=O)C4CC4)n[nH]c3n2)cc1", "inhibition": 0.65}, {"molecule": "COc1cc(Nc2ncc3c(C)nc(-c4cccc(Oc5ccccc5)c4)n3n2)cc(OC)c1OC", "inhibition": 1.01}, {"molecule": "COc1cc(Nc2ncc3c(C)nc(-c4cccc(C(F)(F)F)c4)n3n2)cc(OC)c1OC", "inhibition": 4.53}, {"molecule": "c1ccc(-c2n[nH]cc2-c2ccnc(-c3ccc(OCCN4CCOCC4)cc3)c2)nc1", "inhibition": -1.89}, {"molecule": "CCc1cccc(CC)c1/C=C/c1cncc(C(=O)NC)c1", "inhibition": 1.86}, {"molecule": "NS(=O)(=O)c1ccc(N/N=C2\\C(=O)Nc3ccc(-c4cnco4)cc32)cc1", "inhibition": 0.01}, {"molecule": "COc1cc2ncn(-c3cc(OCc4ccccc4C(F)(F)F)c(C(C)=O)s3)c2cc1OC", "inhibition": 1.34}, {"molecule": "COc1cccc(-n2cnc3c(N/N=C/c4ccncc4)ncnc32)c1", "inhibition": 0.37}, {"molecule": "NS(=O)(=O)c1ccc(N/N=C2\\C(=O)Nc3ccc(C(=O)NCCCn4ccnc4)cc32)cc1", "inhibition": 4.07}, {"molecule": "Fc1ccc(-c2ncn(C3CCNCC3)c2-c2ccnc(Oc3ccc4c(c3)OCO4)n2)cc1", "inhibition": 2.83}, {"molecule": "COc1cc(Nc2ncc(-c3ccccc3)o2)cc(OC)c1OC", "inhibition": -1.14}, {"molecule": "Fc1ccc(-c2ncn(C3CCNCC3)c2-c2ccnc(Oc3ccc(Oc4ccccc4)cc3)n2)cc1", "inhibition": 0.94}, {"molecule": "O=C(Nc1ccc(Oc2ccc3[nH]c(NC(=O)c4ccccc4)nc3c2)cc1)Nc1cc(C(F)(F)F)ccc1F", "inhibition": 1.68}, {"molecule": "Cc1ccc(C(=O)NC(C)C)cc1-c1ccc(C(=O)NCC2CC2)cc1", "inhibition": -1.67}, {"molecule": "NC(=O)c1ccc(Oc2nccc(-c3c(-c4ccc(F)cc4)ncn3C3CCNCC3)n2)cc1", "inhibition": 2.52}, {"molecule": "NC(=O)Cc1ccccc1Oc1nccc(-c2c(-c3ccc(F)cc3)ncn2C2CCNCC2)n1", "inhibition": 1.16}]}, {"molecular_target": "T1, Testis-specific serine/threonine-protein kinase 2 (Homo sapiens)", "conditions": "at 1 µM", "units": {"inhibition": "%"}, "values": [{"molecule": "Clc1ccc(CNc2nccc(-c3cnn4ncccc34)n2)cc1", "inhibition": -1.43}, {"molecule": "CN(c1ccc(NC(=O)Nc2c(Cl)cccc2Cl)cc1)c1ccnc(Nc2cccc(CS(C)(=O)=O)c2)n1", "inhibition": 1.93}, {"molecule": "Cc1ccc(NC(=O)c2ccoc2)cc1-c1ccc(C(=O)NCC2CC2)cc1", "inhibition": 1.22}, {"molecule": "FC(F)(F)c1cccc(Nc2nccc(-c3cnn4nc(-c5ccccc5)ccc34)n2)c1", "inhibition": 0.24}, {"molecule": "CN(C)c1ccc2c(c1)/C(=C/Nc1ccc(S(N)(=O)=O)cc1)C(=O)N2", "inhibition": 1.25}, {"molecule": "C/C(Nc1ccc(S(N)(=O)=O)cc1)=C1/C(=O)Nc2ccccc21", "inhibition": 1.13}, {"molecule": "COc1cc(N2CCN(C(C)C)CC2)ccc1Nc1nc(Nc2ccc(F)cc2C(=O)NC[C@@H](O)CO)c2cc[nH]c2n1", "inhibition": 53.7}, {"molecule": "Nc1nccc(-c2c(-c3ccc(F)cc3)ncn2C2CCC(O)CC2)n1", "note": "(configuration not stated)", "inhibition": -0.41}, {"molecule": "N#Cc1ccc(Oc2nccc(-c3c(-c4ccc(F)cc4)ncn3C3CCNCC3)n2)cc1", "inhibition": 4.59}, {"molecule": "C[C@@H](Oc1cc(-n2cnc3ccc(OCC4CCN(C)CC4)cc32)sc1C(N)=O)c1ccccc1Cl", "inhibition": 3.8}, {"molecule": "Fc1ccc(-c2c(-c3ccncc3)nc3n2CCS3)cc1", "inhibition": 2.38}, {"molecule": "O=C(Nc1n[nH]c2cc(-c3cc(F)ccc3F)ccc12)C1CC1", "inhibition": 0.5}, {"molecule": "CCS(=O)(=O)c1ccc(OC)c(Nc2ncc(-c3ccccc3Cl)o2)c1", "inhibition": 0.12}, {"molecule": "O=C(Nc1n[nH]c2nc(-c3ccco3)ccc12)C1CC1", "inhibition": -1.49}, {"molecule": "NS(=O)(=O)c1ccc(Nc2cc(-c3ccc(O)c(F)c3)n[nH]2)cc1", "inhibition": -0.52}, {"molecule": "O=C1Nc2ccccc2/C1=C/Nc1ccc(-n2cncn2)cc1", "inhibition": 5.54}, {"molecule": "Fc1ccc(-c2ncn(C3CCNCC3)c2-c2ccnc(Oc3ccc(F)c(F)c3)n2)cc1", "inhibition": 1.42}, {"molecule": "COc1cc(C)c(N(C)C(=O)CN(C)C)cc1Nc1nc(Nc2cccc(F)c2C(N)=O)c2cc[nH]c2n1", "inhibition": 4.87}, {"molecule": "COc1ccc(-c2ccc3c(NC(=O)C4CC4)n[nH]c3n2)cc1", "inhibition": 4.63}, {"molecule": "COc1cc(Nc2ncc3c(C)nc(-c4cccc(Oc5ccccc5)c4)n3n2)cc(OC)c1OC", "inhibition": -1.11}, {"molecule": "COc1cc(Nc2ncc3c(C)nc(-c4cccc(C(F)(F)F)c4)n3n2)cc(OC)c1OC", "inhibition": 3.7}, {"molecule": "c1ccc(-c2n[nH]cc2-c2ccnc(-c3ccc(OCCN4CCOCC4)cc3)c2)nc1", "inhibition": -0.96}, {"molecule": "CCc1cccc(CC)c1/C=C/c1cncc(C(=O)NC)c1", "inhibition": -3.19}, {"molecule": "NS(=O)(=O)c1ccc(N/N=C2\\C(=O)Nc3ccc(-c4cnco4)cc32)cc1", "inhibition": 1.76}, {"molecule": "COc1cc2ncn(-c3cc(OCc4ccccc4C(F)(F)F)c(C(C)=O)s3)c2cc1OC", "inhibition": 1.53}, {"molecule": "COc1cccc(-n2cnc3c(N/N=C/c4ccncc4)ncnc32)c1", "inhibition": 4.98}, {"molecule": "NS(=O)(=O)c1ccc(N/N=C2\\C(=O)Nc3ccc(C(=O)NCCCn4ccnc4)cc32)cc1", "inhibition": 6.71}, {"molecule": "Fc1ccc(-c2ncn(C3CCNCC3)c2-c2ccnc(Oc3ccc4c(c3)OCO4)n2)cc1", "inhibition": 4.26}, {"molecule": "COc1cc(Nc2ncc(-c3ccccc3)o2)cc(OC)c1OC", "inhibition": -1.3}, {"molecule": "Fc1ccc(-c2ncn(C3CCNCC3)c2-c2ccnc(Oc3ccc(Oc4ccccc4)cc3)n2)cc1", "inhibition": 2.4}, {"molecule": "O=C(Nc1ccc(Oc2ccc3[nH]c(NC(=O)c4ccccc4)nc3c2)cc1)Nc1cc(C(F)(F)F)ccc1F", "inhibition": 0.74}, {"molecule": "Cc1ccc(C(=O)NC(C)C)cc1-c1ccc(C(=O)NCC2CC2)cc1", "inhibition": -1.52}, {"molecule": "NC(=O)c1ccc(Oc2nccc(-c3c(-c4ccc(F)cc4)ncn3C3CCNCC3)n2)cc1", "inhibition": 2.46}, {"molecule": "NC(=O)Cc1ccccc1Oc1nccc(-c2c(-c3ccc(F)cc3)ncn2C2CCNCC2)n1", "inhibition": -0.31}]}]}
